The text below walks through data of the supplement of paper PMC10849652.

About 7,900 targets were measured; listed, in parts, are those with a hit and a random draw of the rest. About 0.6% of all pairs of compound and target were hits. Values without a mark were called inactive.

Assay in all cases: log2 fold change, soluble protein after heating vs DMSO (PISA); higher = thermal stabilisation; K562 cells, 10 uM, 30 min; active = over 0.2 and 3.5 SD of the protein, either way, in both replicates (recomputed)
Compound in one assay: C=CC(=O)N1CCC[C@@H](n2nc(-c3ccc(Oc4ccccc4)cc3)c3c(N)ncnc32)C1 [ibrutinib]
A digest of the protocol:
(§1)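 K562 cells at 2×10^6 cells/mL were treated for 30 min with 10 μM compound, and aliquots were heated for 3 min over 48°C-58°C before pooling. Extraction used PBS with 0.5% NP-40 at 4°C, and soluble protein was the supernatant after 21,000xg for 90 min, measured by TMTpro 16plex LC-MS/MS with channel sums equalised. Thermal stability values, relative to control samples and from duplicates, are log2 fold changes.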

Compound in assay [1]: CC(=O)c1cnc2ccc(-c3cc(Cl)c(O)c(Cl)c3)nc2c1N[C@H]1CC[C@H](CN(C)C)CC1
A digest of the protocol: as §1

Compound in assay [2]: CC(C)(O)CC(=O)NCCn1ccc2ncnc(Nc3ccc(Oc4cccc(C(F)(F)F)c4)c(Cl)c3)c21
A digest of the protocol: as §1

Compound in assay [3]: CC(C)C1=C2N=C(C=C(N2N=C1)NCC3=CC=CC=C3)NCCCCCCN
A digest of the protocol: as §1

Compound in assay [4]: CC1=C(C(CC(=O)N1)C2=CC=C(C=C2)C(F)(F)F)C(=O)NC3=C(C=C4C(=C3)C=NN4)F
Summed up: as §1

Compound in assay [5]: CC1=C(C2=C(C=C1)C(=O)C3=CC=CC=C3N2CCCN)C
Summed up: as §1

Compound in assay [6]: CC1=C(C=C(C=C1)NC(=O)C2=CC(=CC=C2)C(C)(C)C#N)NC3=CC4=C(C=C3)N=CN(C4=O)C
Summed up: as §1

Compound in a further assay: CCCCN(Cc1ccc(C(=O)NO)cc1)C(=O)Nc1ccccc1 [Nexturastat A]
Summed up:
as §1

Compound in the next assay: CCCS(=O)(=O)Nc1ccc(F)c(C(=O)c2c[nH]c3ncc(-c4ccc(Cl)cc4)cc23)c1F [vemurafenib]
A digest of the protocol:
as §1

Compound in assay [7]: CCCc1cc(C)[nH]c(=O)c1CNC(=O)c1cc(-c2ccnc(N3CCN(C)CC3)c2)cc2c1cnn2C(C)C
A digest of the protocol:
as §1

Compound in another assay: CCN(CC)Cc1ccc2cc(COC(=O)Nc3ccc(C(=O)NO)cc3)ccc2c1 [givinostat]
Summed up: as §1

Compound in a further assay: CCN(CCCOc1ccc2c(Nc3cc(CC(=O)Nc4cccc(F)c4)[nH]n3)ncnc2c1)CCOP(=O)(O)O [barasertib]
A digest of the protocol:
as §1

Compound in a further assay: CC(C)(C)Cn1c(N)nc2ccc(-c3[nH]c(C(C)(C)C)nc3-c3ccc(F)cc3)nc21 [ralimetinib]
Summed up: as §1

Compound in assay [8]: CC(C)C[C@@H](C=O)NC(=O)[C@H](CC(C)C)NC(=O)[C@H](CC(C)C)NC(=O)OCc1ccccc1
Summed up: as §1

Compound in assay [9]: CC1=C(C=C(C=C1)NC(=O)C2=CC(=CC=C2)N(C)C)NC(=O)C3=CC=C(C=C3)O
A digest of the protocol: as §1

Compound in assay [10]: CC1=CC=C(C=C1)SC2=C3C=C(SC3=CN=C2)C(=O)N
A digest of the protocol:
as §1

Compound in assay [11]: CCCS(=O)(=O)Nc1ccc(F)c(C(=O)c2c[nH]c3ncc(Cl)cc23)c1F
A digest of the protocol: as §1

Chain of UniProt A1X283 (A1X283 whole entry, looked up): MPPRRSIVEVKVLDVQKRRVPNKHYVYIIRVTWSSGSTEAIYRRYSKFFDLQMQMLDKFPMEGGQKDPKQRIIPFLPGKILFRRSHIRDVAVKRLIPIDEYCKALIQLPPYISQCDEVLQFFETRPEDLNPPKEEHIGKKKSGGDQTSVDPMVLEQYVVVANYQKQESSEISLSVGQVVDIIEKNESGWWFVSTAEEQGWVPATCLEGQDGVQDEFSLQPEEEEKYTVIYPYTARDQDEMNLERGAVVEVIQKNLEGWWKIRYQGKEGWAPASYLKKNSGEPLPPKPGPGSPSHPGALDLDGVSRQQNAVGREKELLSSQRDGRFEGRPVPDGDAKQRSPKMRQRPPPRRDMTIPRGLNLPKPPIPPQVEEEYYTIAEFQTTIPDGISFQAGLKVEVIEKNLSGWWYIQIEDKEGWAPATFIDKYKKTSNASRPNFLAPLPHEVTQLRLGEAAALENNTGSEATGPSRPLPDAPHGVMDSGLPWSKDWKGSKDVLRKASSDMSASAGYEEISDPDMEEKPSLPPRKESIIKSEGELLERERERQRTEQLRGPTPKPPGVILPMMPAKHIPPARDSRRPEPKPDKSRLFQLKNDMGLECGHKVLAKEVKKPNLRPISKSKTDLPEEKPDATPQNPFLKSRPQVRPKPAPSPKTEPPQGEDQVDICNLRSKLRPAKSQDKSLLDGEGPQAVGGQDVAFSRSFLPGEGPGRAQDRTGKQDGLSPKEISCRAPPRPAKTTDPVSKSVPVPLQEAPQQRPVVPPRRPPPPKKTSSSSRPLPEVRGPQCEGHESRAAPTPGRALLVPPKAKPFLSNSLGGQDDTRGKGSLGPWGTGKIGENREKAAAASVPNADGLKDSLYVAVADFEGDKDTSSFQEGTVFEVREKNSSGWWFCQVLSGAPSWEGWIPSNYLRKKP
Chain of UniProt Q9BY78 (Q9BY78 whole entry, looked up): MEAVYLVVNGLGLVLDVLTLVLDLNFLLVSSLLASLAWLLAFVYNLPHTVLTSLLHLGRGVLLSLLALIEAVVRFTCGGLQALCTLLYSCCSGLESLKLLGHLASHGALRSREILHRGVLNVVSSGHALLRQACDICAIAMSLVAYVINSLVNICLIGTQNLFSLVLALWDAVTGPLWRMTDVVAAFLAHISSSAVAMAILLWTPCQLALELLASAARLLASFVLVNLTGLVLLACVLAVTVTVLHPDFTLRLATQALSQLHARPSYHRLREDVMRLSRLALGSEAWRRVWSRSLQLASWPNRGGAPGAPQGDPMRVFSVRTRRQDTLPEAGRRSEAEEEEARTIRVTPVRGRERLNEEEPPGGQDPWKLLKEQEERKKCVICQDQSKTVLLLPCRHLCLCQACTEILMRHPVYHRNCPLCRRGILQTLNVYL
Chain of UniProt O00560 (O00560 whole entry, looked up): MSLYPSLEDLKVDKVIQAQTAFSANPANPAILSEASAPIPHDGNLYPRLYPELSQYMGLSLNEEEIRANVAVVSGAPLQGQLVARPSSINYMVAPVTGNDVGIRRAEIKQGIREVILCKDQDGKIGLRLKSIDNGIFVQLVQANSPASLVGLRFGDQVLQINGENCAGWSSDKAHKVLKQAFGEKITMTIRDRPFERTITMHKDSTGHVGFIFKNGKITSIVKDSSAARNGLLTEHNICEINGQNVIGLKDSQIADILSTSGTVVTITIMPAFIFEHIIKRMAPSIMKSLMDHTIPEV
Chain of UniProt Q02383 (Q02383 whole entry, looked up): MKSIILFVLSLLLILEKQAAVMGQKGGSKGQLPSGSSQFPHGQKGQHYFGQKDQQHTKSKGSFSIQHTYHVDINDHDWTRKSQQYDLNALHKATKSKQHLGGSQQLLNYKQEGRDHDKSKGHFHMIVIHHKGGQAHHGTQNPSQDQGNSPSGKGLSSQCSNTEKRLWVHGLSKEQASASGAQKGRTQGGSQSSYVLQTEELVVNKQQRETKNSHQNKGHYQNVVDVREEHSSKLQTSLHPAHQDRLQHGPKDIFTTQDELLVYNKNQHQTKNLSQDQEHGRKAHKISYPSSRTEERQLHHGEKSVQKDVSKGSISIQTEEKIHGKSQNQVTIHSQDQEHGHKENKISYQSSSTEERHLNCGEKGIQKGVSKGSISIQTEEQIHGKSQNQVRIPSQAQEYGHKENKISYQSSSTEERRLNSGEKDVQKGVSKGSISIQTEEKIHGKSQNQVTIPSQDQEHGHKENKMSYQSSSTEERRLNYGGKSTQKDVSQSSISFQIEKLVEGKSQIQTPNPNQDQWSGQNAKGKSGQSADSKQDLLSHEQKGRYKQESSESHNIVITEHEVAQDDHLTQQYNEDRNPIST
Chain of UniProt O95716 (O95716 whole entry, looked up): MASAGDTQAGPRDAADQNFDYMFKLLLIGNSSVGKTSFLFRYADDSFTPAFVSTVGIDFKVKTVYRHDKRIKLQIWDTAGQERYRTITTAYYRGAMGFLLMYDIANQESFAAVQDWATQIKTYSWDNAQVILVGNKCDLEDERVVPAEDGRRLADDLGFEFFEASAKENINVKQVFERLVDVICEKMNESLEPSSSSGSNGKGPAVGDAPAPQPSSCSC

For SH3PXD2B (UniProt A1X283), the log2 fold change in the assay with ibrutinib is -0.115; in assay [1] it was -0.005; in assay [2], 0.035; in assay [3], 0.075; in assay [4] it was -0.054; in [5] it was 0.027. Besides, the log2 fold change in [6] was -0.029; with Nexturastat A it was -0.052; in the assay with vemurafenib, -0.145; in assay [7], 0.187; with givinostat, -0.548 (active); with barasertib, 0.043.
On to RPS3A (UniProt D6R9B6), for which the values for the log2 fold change in assay [1], in assay [5] and in [6] were -0.124, -0.363 and -0.199, respectively.
Take SDCBP isoform 2 (UniProt O00560): the log2 fold change is 0 with ibrutinib; 0.06 with ralimetinib; 0.008 in [2]; -0.444 in assay [3]; 0.13 in assay [8]; -0.29 in assay [4]. Also, the log2 fold change was 0.033 in [5]; 0.06 in [6]; -0.058 in assay [9]; 0.004 in [10]; 0.149 with Nexturastat A; 0.076 in assay [11]. For the same target, the log2 fold change in [7] was -0.048; with givinostat it was -0.008; with barasertib, 0.046.
For RNF26 (UniProt Q9BY78), the log2 fold change was -0.033 with ibrutinib; 0.095 in the assay with ralimetinib; 0.281 in assay [8]; 0.012 in assay [9]; 0.281 with vemurafenib; 0.124 in the assay with barasertib.
Consider SEMG2 (UniProt Q02383), for which the log2 fold change with ibrutinib was -0.031; in assay [1] it was -0.148; in assay [2], -0.011; in assay [4], -0.031; in [5], 0.049; in assay [6] it was -0.038. Besides, the values for the log2 fold change (in the assay with Nexturastat A; in assay [7]; in the assay with barasertib) were -0.062, -0.097 and 0.015, respectively.
On to RAB3D (UniProt O95716), for which the log2 fold change in the assay with ibrutinib is -0.096; in assay [1], -0.02; in the assay with ralimetinib, 0.133; in [3] it was 0.121; in [8], -0.605 (active); in assay [4], -0.14. Besides, the log2 fold change is -0.104 in assay [5]; 0.074 in assay [9]; 0.036 in [10]; -0.113 with vemurafenib; 0.094 in assay [11]; 0.032 in assay [7]. For the same target, the results for the log2 fold change in the assay with givinostat and in the assay with barasertib were -0.08 and 0.034, respectively.
